Assay results reported in ChEMBL document CHEMBL3433997, “St. Jude Leishmania screening dataset” (2016).

Assays:
Type in all cases: functional
[1] = molecular target: Solute carrier family 2, facilitated glucose transporter member 1 (Homo sapiens) (UniProt P11166); assay: ST_JUDE_LEISH: Cytotoxicity at 2uM final concentration against transgenic Leishmania Mexicana promastigotes LmGLUT1 that are glucose transport deficient and complemented with the human glucose transporter GLUT1. Activity is measured by DNA content using SYBR green in vitro
[2] = molecular target: Hexose transporter 1 (Plasmodium falciparum) (UniProt O97467); assay: ST_JUDE_LEISH: Cytotoxicity at 2uM final concentration against transgenic Leishmania Mexicana promastigotes LmPfHT that are glucose transport deficient and complemented with the Plasmodium falciparum hexose transporter. Activity is measured by DNA content using SYBR green in vitro
[3] = molecular target: Glucose transporter (Leishmania mexicana) (UniProt O61059); assay: ST_JUDE_LEISH: Cytotoxicity at 2uM final concentration against transgenic Leishmania Mexicana promastigotes LmGT2 that are glucose transport deficient and complemented with the L. Mexicana glucose transporter 2. Activity is measured by DNA content using SYBR green in vitro

Solute carrier family 2, facilitated glucose transporter member 1 (Homo sapiens), sequence (P11166 whole entry): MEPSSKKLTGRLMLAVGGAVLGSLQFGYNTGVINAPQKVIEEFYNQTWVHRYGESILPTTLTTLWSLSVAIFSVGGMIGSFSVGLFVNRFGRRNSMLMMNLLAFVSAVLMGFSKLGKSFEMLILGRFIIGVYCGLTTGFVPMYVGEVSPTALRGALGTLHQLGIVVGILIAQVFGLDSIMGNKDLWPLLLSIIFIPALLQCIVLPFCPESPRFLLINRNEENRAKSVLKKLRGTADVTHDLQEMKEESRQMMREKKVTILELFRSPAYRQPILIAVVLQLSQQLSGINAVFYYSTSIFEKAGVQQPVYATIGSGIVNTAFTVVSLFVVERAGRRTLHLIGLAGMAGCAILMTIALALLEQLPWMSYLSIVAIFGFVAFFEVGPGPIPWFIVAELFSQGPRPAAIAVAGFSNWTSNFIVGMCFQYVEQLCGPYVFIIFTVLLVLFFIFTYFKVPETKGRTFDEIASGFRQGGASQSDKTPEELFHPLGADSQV

Row | Structure (SMILES) | inhibition [1] [%] | inhibition [2] [%] | inhibition [3] [%]
1 | c1ccc(-c2cc(NCCCCNc3cc(-c4ccccc4)nc4ccccc34)c3ccccc3n2)cc1 | 6.88 | 7.17 | 6.81
2 | CCCCn1c(Sc2ccc(C#N)c([N+](=O)[O-])c2)nnc1-c1cc(OC)cc(OC)c1 | 0.5 | 3.21 | 0.45
3 | CCNc1cc(C(=O)N[C@@H](Cc2ccccc2)[C@H](O)CNC23CCC(CC2)CC3)cc(N2CCCCS2(=O)=O)c1 | 0.73 | 0.04 | 0.09
4 | O=C(NC1CCN(Cc2ccccc2O)C1)c1ccc(-c2ccccc2)cc1 (configuration not stated) | 0.98 | 0.41 | 1.16
5 | N#Cc1ccccc1S(=O)(=O)N1CCCC(CNC(=O)[C@H](CC2CCCCC2)NC(=O)c2cc3ccccc3s2)C1 (some centres not stated) | 1.08 | 2.15 | 0.55
6 | CCOC(=O)C1=C(C)NC2=C(C(=O)C(C(=O)OC)C(C)C2)C1c1cc(Br)c(OCC)c(OC)c1 (configuration not stated) | 8.37 | 6.84 | 6.67
7 | CN1CCC(N(Cc2ccc(-c3ccc(C(F)(F)F)cc3)cc2)C(=O)Cn2cc(Cc3cnn(C)c3)c(=O)nc2SCc2cccc(F)c2F)CC1 | 2.43 | 2.37 | 2.81
8 | N#Cc1ccc2c(c1)CCN(CCC1CCC(NC(=O)c3cc4ccc(Br)cc4[nH]3)CC1)C2 (configuration not stated) | 1.19 | 0.57 | 1.16
9 | Cn1cncc1C(=O)Nc1cccc(-c2csc(-c3nc4ccccc4[nH]3)c2)c1 | 2.44 | 3.44 | 2.3
10 | c1cnc2ccc(NCc3ccc(-c4ccc(CNC5CCCC5)cc4)cc3)cc2c1 | 0.93 | 0.1 | -6.73
11 | CC(C)CNCc1ccc(-c2ccc(CNC3CCN(Cc4ccccc4)CC3)cc2)cc1 | 0.98 | 4.82 | 5.31
12 | Cc1cc(N[C@@H](Cc2ccccc2)C(=O)NCCc2ccccc2)nc(NCC2CCCCC2)n1 | 2.97 | 3.86 | 1.29
13 | Cc1cc2nc(N=C3NC4(c5ccccn5)NC(=Nc5nc6cc(C)c(C)cc6[nH]5)NC4(c4ccccn4)N3)[nH]c2cc1C (configuration not stated) | 2.01 | -0.16 | -0.63
14 | Cc1cc(-c2ccc(CNC3Cc4ccccc4C3)cc2)ccc1S(=O)(=O)NCCN1CCCC1 | 30.9 | 30.9 | 3.47
15 | Nc1c(I)cc(C(=O)Nc2ccc3nc4c(c(N)c3c2)CCCC4)cc1I | 2.52 | 1.16 | 1.17
16 | Cc1cccc2nc(O)c([N+](=O)[O-])c(O)c12 | 2.09 | 1.72 | 2.14
17 | CCCCc1ccc(S(=O)(=O)Nc2ccc3c(c2)CCN(Cc2c[nH]c4cnccc24)CC3)cc1 | -1.78 | -0.79 | 5.76
18 | CCN(CC)CCN(Cc1ccc(-c2ccc(C(F)(F)F)cc2)cc1)C(=O)Cn1cc(Cc2cnn(C)c2)c(=O)n2nc(-c3ccccc3)cc12 | 4.45 | 4.37 | 4.16
19 | COc1ccc2[nH]c3ccccc3c(=O)c2c1 | -0.87 | 0.99 | 6.72
20 | COc1ccc(Cc2cccc(C(C(=O)NCc3cc(Cl)cc(Cl)c3)N3CCN(C)CC3)c2)cc1 (configuration not stated) | -1.02 | -1.26 | 0.4
21 | O=C(Nc1ccc(Cn2ncc(N3CCNCC3)c(Cl)c2=O)cc1)Nc1ccc(-c2ccccc2)cc1 | 4.36 | 2.78 | -0.78
22 | Cc1nnsc1C(=O)Nc1cccc(-c2ccc(-c3nc4ccccc4[nH]3)s2)c1 | 1.8 | 1.37 | -0.11
23 | COc1cc2nc(NCc3nc4ccccc4[nH]3)nc(N)c2cc1OC | 11 | 11.9 | 10.3

Row | Structure (SMILES) | inhibition [1] [%] | inhibition [2] [%] | inhibition [3] [%]
24 | Cc1cc(-c2c[nH]c3ncc(-c4cccc5ncccc45)cc23)ccc1C(=O)O | 0.89 | 0.55 | 0.66
25 | Cc1nc(C)c(-c2ccc(C(=O)c3ccc(Cl)cc3)cc2)c(O)c1Br | 1.02 | 1.24 | 0.57
26 | CCCn1c(=N)c(C(=O)NCCc2ccccc2)cc2c(=O)n3cccc(C)c3nc21 | 5.16 | 7.01 | 2.32
27 | O=c1cc(NCCCNCc2cccc3c2OC(F)(F)O3)[nH]c2ccccc12 | 2.3 | 1.38 | 1.85
28 | COc1ccc(/C=C/C(=O)Nc2ccc(-c3ccncc3)cc2)cc1CCCN(C)C | 6.87 | 5.55 | 6.94
29 | Cn1nc(C(F)(F)F)c(-c2ccc(Br)cc2)c1NC(=O)Nc1ccc(F)cc1F | 1.12 | 1.19 | 1.25
30 | Cc1cc(NC(=O)NCCN2CCC(NC(=O)c3ccc(C(F)(F)F)cc3)CC2)c2ccccc2n1 | 0.67 | 0.01 | -0.57
31 | CCN(CC)CCN(Cc1ccc(-c2ccc(C(F)(F)F)cc2)cc1)C(=O)Cn1c(CCc2cc(F)cc(F)c2)nc(=O)c2ccccc21 | 1 | 1.07 | 1.47
32 | Cc1cc(NCCC(=O)Nc2ccccc2)nc(NCCc2cccnc2)n1 | 0.51 | 2.33 | 1.5
33 | CCNC[C@@H](O)[C@H](Cc1ccccc1)NC(=O)c1cc2c3c(c1)c(CC)cn3CCS(=O)(=O)N2C | 0.67 | 0.11 | -0.02
34 | C=CCn1c(=N)c(C(=O)NCc2ccc(F)cc2)cc2c(=O)n3cccc(C)c3nc21 | 3.56 | 3.45 | 2.22
35 | CC(C)n1ncc2c3c(N)nc(N)nc3ccc21 | 1.85 | 1.69 | 2.51
36 | COc1cc(C=Cc2ccc3ccccc3n2)cc(Br)c1OCC(=O)N(C)C | 6.85 | -1.14 | -0.95
37 | CCCCOc1ccc(N2C(N)=NC(N)=NC2(C)C)cc1 | 2.55 | 1.89 | 1.88
38 | O=C(Nc1ccc(Cl)cc1)c1cccc2nc(C(F)(F)F)[nH]c12 | 9.28 | 9.14 | 5.94
39 | O=C(/C=C/c1ccc(Cl)c(Cl)c1)NCCCCCN1CCC(NC(=O)Nc2cccc(Cl)c2F)CC1 | -0.8 | -0.65 | -9.82
40 | COc1cc(F)c2ncc(Cl)c(CCN3CCC(NCc4ccc5c(c4)NC(=O)CS5)CC3)c2c1 | 15.1 | 18.3 | 8.82
41 | Cc1cc(N2CCCC2)nc(Nc2ccc(NC(=O)CC(C)C)cc2)n1 | 1 | 3.11 | 2.23
42 | O=C(/C=C/c1ccc(Cl)c(Cl)c1)NCCCCCN1CCC(NC(=O)Nc2cc(Cl)nc(Cl)c2)CC1 | 1.28 | -0.18 | 0.44
43 | Cn1c(Nc2cc(C(C)(C)C)on2)nc2cc(Nc3ccnc(Nc4cccc(CS(C)(=O)=O)c4)n3)ccc21 | 0.14 | 2.81 | -0.39
44 | COCCN1CCC(CNCC(C)(C)c2nc(-c3ccc(Cl)c(O)c3)c(-c3ccncc3)[nH]2)CC1 | 7.22 | 7.6 | 7.7
45 | O=C(CNC1CCCCC1)Nc1cccc(C(=O)Nc2cccc(C(F)(F)F)c2)c1 | -1.07 | -0.66 | -1.14
46 | O=C(C=Cc1ccc(Cl)c(Cl)c1)NCCCCCN1CCCC(CCCNS(=O)(=O)c2cccc(C(F)(F)F)c2)C1 (configuration not stated) | 0.93 | -0.07 | 2.4

Row | Structure (SMILES) | inhibition [1] [%] | inhibition [2] [%] | inhibition [3] [%]
47 | COc1ccc(-c2nc3ccc(C)nc3nc2-c2ccc(OC)cc2)cc1 | 5.17 | 3.91 | 3.89
48 | Cn1ccnc1CNC(=O)c1ccc(-c2ccc(-c3nc4cc(C(F)(F)F)ccc4[nH]3)s2)cc1 | 4.17 | 3.3 | 2.03
49 | O=C(NC1CCCCC1)N(Cc1ccccc1-c1ccc(CNCCc2ccccc2)cc1)C1CCN(Cc2ccccc2)CC1 | 4.39 | 3.18 | -0.58
50 | CC(C)(C)c1ccc(NC(=O)c2ccc(CN3CCCN(Cc4cccc(Cl)c4)CC3)cc2)cc1 | 4.39 | 2.95 | 1.91
51 | O=S(=O)(c1ccc2ccccc2c1)N1CCCN(Cc2ccc(OCCCN3CCCCC3)cc2)CC1 | 63 | 71.4 | 45.5
52 | C=CCc1c(C(=O)NCC23CC4CC(CC(C4)C2)C3)nc2ccccc2c1O | -2.74 | 0.27 | 3.24
53 | Oc1ccc(-c2nc(-c3ccc4oc5ccc(-c6[nH]c(-c7ccc(O)cc7)nc6-c6ccccc6)cc5c4c3)c(-c3ccccc3)[nH]2)cc1 | -2.06 | -1.28 | -0.47
54 | CC(C)N1CCN(CCCNc2c3ccccc3nc3ccccc23)CC1 | 40.1 | 58 | 19
55 | NC1CCCN(Cc2cccc(-c3ccc(-c4nc5cc(F)ccc5[nH]4)cc3)c2)C1 (configuration not stated) | 3.55 | 3.14 | 3.43
56 | CCCCCN1CCC(NC(=O)c2ccc(C(=O)Nc3ccc(C(C)C)cc3)cc2)CC1 | -0.86 | -0.06 | -5.29
57 | CCc1nonc1NC(=O)c1oc2c(C)c(C)ccc2c1C | 7.09 | 5.3 | 7.88
58 | O=C(NCCCN(Cc1ccc(F)cc1)c1ccccn1)C(c1cc2ccccc2o1)N1CCN(C(c2ccccc2)c2ccccc2)CC1 (configuration not stated) | 3.35 | 3.69 | 1.89
59 | CC(=O)Oc1c(C2CCN(CCCCNC(=O)c3ccc(-c4ccc(C#N)cc4)cc3)CC2)ccc2c1CCCC2 | 0.47 | 1.16 | 1.58
60 | COc1ccccc1N1CCN(CCCCNC(=O)c2ccc(NC(=O)c3ccc(C(F)(F)F)cc3)cc2)CC1 | -0.92 | -0.29 | -0.69
61 | CCOc1cc(/C=N/Nc2nc3ccccc3[nH]2)ccc1OCc1ccc([N+](=O)[O-])cc1 | 5.62 | 4.53 | 4.41
62 | CC(=NO)C1=C(O)C(c2ccccc2)N(c2ccccc2)C1=O (configuration not stated) | 1.86 | 2.06 | 1.72
63 | Cc1ccccc1OCCCc1c(C)nc(N)nc1N | 3.68 | 9.06 | 0.82
64 | CC1CN(Cc2ccccc2)CCN1c1ccc(NC(=O)c2cccs2)cc1 (configuration not stated) | 10.9 | 12.3 | 10.8
65 | COc1ccc(-c2ccc(NC(=O)c3cccc(Cl)c3)cc2)cc1CN(C)CCN(C)C | 15.6 | 14.4 | 4.62
66 | Cc1cccc(CN2CCCN(Cc3ccc(C(=O)Nc4ccc(C(C)(C)C)cc4)cc3)CC2)c1 | 1.47 | 1.6 | -0.38
67 | CN1CCN(c2ccnc3cc4c(cc23)N(Cc2ccccc2)CC4)CC1 | -1.34 | -0.13 | 0.13
68 | O=C(Nc1ccsc1)Nc1cccc(-c2cccc(-c3nc4cc(C(F)(F)F)ccc4[nH]3)c2)c1 | -1.45 | 1.47 | 1.55
69 | O=C(NCCCCN1CCC(c2ccc3c(c2OCc2ccccn2)CCCC3)CC1)c1ccc(NC(=O)c2ccc(Cl)cc2)cc1 | 2.21 | 0.31 | 2.55
